Assay outcomes deposited in PubChem BioAssay by National Center for Advancing Translational Sciences (NCATS).
Most compounds without a hit are left out; they make up all but 3.1% or so of the library.
VDR inhibitor: Inhibitors of the vitamin D receptor (VDR): qHTS. Vitamin D3 receptor (Homo sapiens), P11473. Potency, µM, for inactives: max response, negative = inhibition, actives largely listed as inhibitors. 0.93% of 400,000 active. VDR-SRC2-3 peptide fluorescence polarization, 2 h; further: on the % scale 0 is the no-effect control and ±100 the full control effect
Target sequence (P11473 whole entry, looked up): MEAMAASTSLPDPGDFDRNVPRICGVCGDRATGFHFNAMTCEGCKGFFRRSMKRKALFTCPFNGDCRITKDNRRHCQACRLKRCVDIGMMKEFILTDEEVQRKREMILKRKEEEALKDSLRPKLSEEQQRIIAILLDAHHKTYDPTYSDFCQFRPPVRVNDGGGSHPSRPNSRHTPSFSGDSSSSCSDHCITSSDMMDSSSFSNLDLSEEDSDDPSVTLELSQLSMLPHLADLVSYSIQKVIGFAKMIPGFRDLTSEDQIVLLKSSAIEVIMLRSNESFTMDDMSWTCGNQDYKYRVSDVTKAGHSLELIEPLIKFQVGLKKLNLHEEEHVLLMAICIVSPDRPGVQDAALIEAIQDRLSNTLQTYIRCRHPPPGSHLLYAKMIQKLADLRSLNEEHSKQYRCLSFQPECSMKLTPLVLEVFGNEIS
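Signal is fluorescence polarization, reporting how far test compounds block the interaction of VDR with the SRC2-3 coregulator peptide after a 2 h room-temperature incubation.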
Tb PFK inh: qHTS Assay to Find Inhibitors of T. brucei phosphofructokinase; ATP-dependent 6-phosphofructokinase (Trypanosoma brucei brucei), O15648; 0.17% of 330,000 active; Potency, µM (titrated, usually from 57.5 µM), inactives show at the highest dose activity, negative = inhibition, actives largely listed as inhibitors; T. brucei PFK, ADP-Glo luminescence; AID 485367, 2010;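 further: 0% = uninhibited 1x PFK enzyme wells and -100% = no-enzyme wells; nearly all actives have a fitted effect of over 60% in size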
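PFK 1.25 nM, F6P 0.5 mM, ATP 0.1 mM, 0.1 M TEA pH 8.0, 5 mM MgCl2, 0.01% Tween20, 0.1% BSA; 45 min RT. ADP-Glo readout. qHTS titration up to 57 uM; curves fitted, compounds curve-classed.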
Pin1 inh: qHTS Assay to Find Inhibitors of Pin1. Peptidyl-prolyl cis-trans isomerase NIMA-interacting 1 (Homo sapiens), Q13526. AID 504891, 2011. 0.009% of 390,000 active. Pin1 FP peptide displacement, HiFluor488, 10 min. Potency, µM (series often up to 115 µM), without a hit: at the highest dose activity, negative = inhibition, usual class: inhibitors; active means well fitted inhibition curve with a large enough effect in the polarisation, with a control signal flat, not every such curve was filed as active; inconclusive means small, poorly fitted or top-dose-only effect, or effect the other way, or a change in a side signal; inactive means no such curve, though single readings can be large or run the other way; the % refers to the polarisation; further: on the % scale 0 is the no-effect control and ±100 the full control effect
Target sequence (Q13526 whole entry, looked up): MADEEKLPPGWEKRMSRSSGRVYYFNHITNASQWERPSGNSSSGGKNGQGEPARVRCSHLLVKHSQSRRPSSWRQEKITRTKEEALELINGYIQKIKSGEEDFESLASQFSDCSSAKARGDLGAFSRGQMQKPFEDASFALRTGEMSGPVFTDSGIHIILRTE
PLK1 PBD block: qHTS for Inhibitors of PLK1-PDB (polo-like kinase 1 - polo-box domain): Primary Screen. 2.8% of 360,000 active. Serine/threonine-protein kinase PLK1 (Homo sapiens), P53350. AID 720504, 2013. Plk1 PBD binding of FITC phosphopeptide, fluorescence polarization. Potency, µM, inactives show max response, negative = inhibition, actives largely listed as inhibitors; further: series mostly up to about 57 µM; on the % scale 0 is the no-effect control and ±100 the full control effect; nearly all actives have a fitted effect of over 65% in size
ASM inhibitor: Inhibitors of Secretory Acid Sphingomyelinase (S-ASM): qHTS; Sphingomyelin phosphodiesterase (Homo sapiens), P17405; 0.006% of 340,000 active; placental ASM, HMU-PC fluorogenic substrate, 60 min; Potency, µM (titrated, usually from 57.5 µM), inactives show at the top dose activity change, negative = inhibition, most hits filed as inhibitors; AID 504937, 2011
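Fluorescence read-out (Ex 386 nm, Em 447 nm) after stopping the reaction at pH 10. Enzyme: ASM from human placenta; substrate HMU-PC0, 9 uM final; 60 min, 37 °C. Compound preincubation 10 min, ambient temperature.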
TDP1 inh: qHTS Assay for Inhibitors of Tyrosyl-DNA Phosphodiesterase (TDP1); recombinant TDP1, AlphaScreen DNA substrate cleavage; AID 485290, 2010; Potency, µM (highest dose often 130 µM), without a hit: top-dose activity change, negative = inhibition, most hits filed as inhibitors; 0.28% of 350,000 active; Tyrosyl-DNA phosphodiesterase 1 (Homo sapiens), Q9NUW8; further: on the % scale 0 is the no-effect control and ±100 the full control effect; nearly all actives have a fitted effect of over 40% in size
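E. coli-derived human Tdp1, 1 nM final. Cpd preinc 15 min RT; substrate 15 nM final, 5 min RT; AS bead mix 10 ug/ml final, 10 min RT. Signal loss = tyrosine-FITC cleavage. No-enzyme wells = max signal.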
VDR inh confirm: qHTS for Inhibitors of the vitamin D receptor (VDR): Hit Validation in Primary Screen | Potency, µM, hits mostly inhibitors | shares compounds with VDR inhibitor | 89% of 840 active | VDR-coactivator inhibition assay, qHTS confirmation
VDR FP fluor: qHTS for Inhibitors of the vitamin D receptor (VDR): Hit Validation using a Fluorescein Assay | 48% of 840 active | shares compounds with VDR inhibitor | Potency, µM (top dose mostly 57.1 µM), for the others: at the highest dose activity change, negative = inhibition, hits mostly inhibitors | VDR-coactivator binding, fluorescein fluorescence polarization
VDR bla reporter: qHTS for Inhibitors of the vitamin D receptor (VDR): Hit Validation using a Beta-Lactamase Assay; shares compounds with VDR inhibitor; 23% of 840 active; Potency, µM (highest dose often 46.1 µM), inactives show top-dose activity change, negative = inhibition, hits mostly inhibitors; VDR beta-lactamase reporter cells, FRET ratio; cells co-treated with VDR agonist LG190178; further: on the % scale 0 is the no-effect control and ±100 the full control effect
VDR viability: qHTS for Inhibitors of the vitamin D receptor (VDR): Hit Validation using a Cytotoxicity Assay | shares compounds with VDR inhibitor | cytotoxicity counter-screen, cell viability, qHTS | Potency, µM (highest dose often 48.3 µM), for inactives: at the top dose activity change, negative = cytotoxicity, usual class: cytotoxic | 18% of 840 active;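 further: plate controls were DMSO for no effect and high-concentration cycloheximide for full effect; nearly all actives have a fitted effect of over 75% in size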
Active calls of the source: *; ? = inconclusive; . = no result shown; ! = a repeat was not active; [ ] = another dose, or the depositor's remark. Unless noted, the call rests on the fitted dose curve; in most records, active means well fitted curve in the direction sought with a large enough effect; inconclusive means small, poorly fitted or top-dose-only effect, or another doubt; inactive means no such curve, though single readings can be large; an effect the other way counts as inactive or inconclusive. Potency means the concentration at half of the fitted maximal effect.

SMILES | VDR inhibitor | Tb PFK inh | Pin1 inh | PLK1 PBD block | ASM inhibitor | TDP1 inh | VDR inh confirm | VDR FP fluor | VDR bla reporter | VDR viability
COc1ccc(C2CC(=O)c3cc(OC)ccc3O2)cc1 (stereo not drawn) | -3% | . | -3% | 4% | 139% | . | . | . | . | .
CCOC(=O)/C(=C\c1cccc(O)c1)c1nc2sc(C)c(C)c2c(=O)[nH]1 | 45µM* | -11% | 0% | 4.7µM* | -8% | 0% | 3.4* | ? | 21µM* | ?
Cc1ccc(-c2nnn(CC(=O)N(Cc3ccc(F)cc3)C(C(=O)NC3CCCC3)c3ccncc3)n2)o1 (stereo not drawn) | 8% | -5% | 43% | -3% | -1% | 5% | . | . | . | .
O=C1OC(NC(=O)c2ccccc2)C(n2cc(CO)nn2)=C1Cl (stereo not drawn) | 40µM* | -18% | . | 9.5µM* | -1% | -5% | ? | ? | 10% | 24%
COc1cc(C(=O)Nc2nnc(S(=O)(=O)N(C)c3ccccc3)s2)cc(OC)c1OC | 14% | . | -4% | . | . | 5% | . | . | . | .
O=C(Nc1nnc(Cc2ccc([N+](=O)[O-])cc2)s1)c1ccc2c(c1)OCO2 | 15% | -9% | -1% | 1% | -4% | 0% | . | . | . | .
O=C(CSc1n[nH]c(=O)[nH]c1=O)N/N=C/C=C/c1ccccc1 | -6% | 1% | 0% | -2% | -4% | . | . | . | . | .
CCc1ccc(CN2C(=O)c3ccccc3C2C(=O)NCCc2ccc(OC)c(OC)c2)cc1 (stereo not drawn) | 6% | . | 2% | . | . | 10% | . | . | . | .
Cc1ccc(O)c(N=NC2=C(O)CC(C)(C)CC2=O)c1 | 9% | -2% | ? | 6% | -4% | -2% | . | . | . | .
COc1ccc(C(CNC(=O)c2cccc([N+](=O)[O-])c2)N2CCOCC2)cc1 (stereo not drawn) | 11% | . | 7% | . | . | -2% | . | . | . | .
O=C(O)c1ccc(/C=C2\COc3ccccc3C2=O)cc1 | 20µM* | 2% | -3% | -19% | -3% | -2% | 21* | 22µM* | ? | ?
CC/C=C\C/C=C\C/C=C\CCCCCCCC(=O)O | 22µM*! | -2% | ? | ? | -5% | 5µM*! | . | . | . | .
CCCCC/C=C\C/C=C\CC1OC1C/C=C\CCCC(=O)O (stereo not drawn) | 1% | . | . | . | . | 10% | . | . | . | .
Cc1cc2c(s1)c1cnn(Cc3cc(C(F)(F)F)ccc3F)c(=O)c1n2C | . | . | 1% | . | . | . | . | . | . | .
COc1ccc(OC)c(/C=C/C(=O)c2ccc(Cl)cc2)c1 | 45µM* | -6%[0.46 µM] | ? | -2% | -6% | -6% | 18* | 22µM* | ? | 3%
CCOc1ccc(C=NNc2ccc(S(=O)(=O)Nc3ccccc3C(=O)O)cc2[N+](=O)[O-])cc1 | -21% | -2% | . | 19µM* | -27% | -13% | . | . | . | .
CC(=O)c1ccc(OCc2cn(CC(=O)c3ccc(O)cc3)nn2)c(C)c1 | . | . | . | -6% | . | . | . | . | . | .
O=C(c1ccccc1)N1N=C(c2ccco2)CC1c1cccs1 (stereo not drawn) | 9% | -2% | 7% | 21µM* | 0% | . | . | . | . | .
CCOC(=O)c1nc2sc(C)c(C)c2c(=O)[nH]1 | -8% | 0% | 0% | -6% | 238% | 4% | . | . | . | .
Cc1[nH]n(C(N)=S)c(=O)c1N=Nc1ccccc1C(F)(F)F | -8% | 2% | 10% | 24µM* | -10% | . | . | . | . | .
CCc1sc(-c2cc3ccccc3oc2=O)nc1-c1ccc(C)cc1 | -19% | . | 4% | . | . | . | . | . | . | .
CC1C/C(=C\c2cccnc2)C(=O)/C(=C/c2cccnc2)C1 (stereo not drawn) | 35µM* | 4% | -1% | -14% | 0% | 4% | 12* | ? | 2.1µM* | ?
CCOC(=O)CSC1=NC(=O)/C(=C\c2ccc(Cl)cc2)S1 | 79µM* | 9% | 74% | 0.84µM* | 6% | 0% | 8.4* | 75% | ? | ?
CC(=O)Oc1cccc(N2C(=O)C3C4C=CC(C4=C(C)C)C3C2=O)c1 (stereo not drawn) | ? | 5% | -12% | 17µM* | -1% | 10% | . | . | . | .
CN1Cc2sc(NC(=S)NC(=O)c3ccccc3)c(C#N)c2CC1(C)C | ? | -19% | ? | 13µM* | 50% | . | . | . | . | .
SMILES | VDR inhibitor | Tb PFK inh | Pin1 inh | PLK1 PBD block | ASM inhibitor | TDP1 inh | VDR inh confirm | VDR FP fluor | VDR bla reporter | VDR viability
Cc1cccc(C(=O)NCC(=O)OC(C(=O)Nc2cc(C(F)(F)F)ccc2Cl)c2ccccc2)c1 (stereo not drawn) | . | . | 0% | . | . | -3% | . | . | . | .
Nc1ncnc2c1ncn2[C@@H]1O[C@H](CNCc2ccc(-c3cc(C(F)(F)F)ccc3Cl)o2)[C@@H](O)[C@H]1O | 28µM* | -3% | 10% | -11% | 4% | 0%[56.1 µM] | ? | ? | 11% | 14%
Cc1ccc(OCC(=O)Nc2ccc3nc(SCC(=O)N4CCCC4)sc3c2)cc1C | 21% | . | 36% | . | . | 8% | . | . | . | .
Cc1ccc(NC(=O)Cn2c(=O)n(Cc3ccccc3)c(=O)c3c2c2cc(C)ccc2n3C)cc1 | 10% | . | 2% | . | . | 3% | . | . | . | .
CC(C)Sc1ncc(Cl)c(C(=O)Nc2ccc(S(=O)(=O)N3CCCCC3C)cc2)n1 (stereo not drawn) | 12% | . | 60% | . | . | 0% | . | . | . | .
O=C(NCC(c1ccc2c(c1)OCO2)N1CCOCC1)c1cccc(Cl)c1 (stereo not drawn) | 1% | . | -2% | . | . | -1% | . | . | . | .
O=[N+]([O-])/C=C/c1cn(Cc2ccccc2)c2ccccc12 | 14µM* | -4% | 29% | ? | -29% | 6% | 12* | ? | ? | ?
